# Data as given in PubChem BioAssay.
# Results filed as inconclusive are left out. The source made the active and inactive calls. Unless noted, no cut-off is given here; in the data, nearly all actives have AC50 up to about 26 µM.
# Assays:
# [1] = viability loss in pontine glioma line – cell-based, SU-DIPG-XVII, MIPE5.0, CellTiter-Glo, qHTS, dose response (AID 1347060); conditions: CellTiter-Glo ATP luminescence;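 for AC50: cells exposed to compound for 48 hours before viability readout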
# [2] = viability loss in pontine glioma line – cell-based, SU-DIPG-XIII, MIPE4.0, CellTiter-Glo, qHTS, dose response (AID 1347061; cut-off not given, nearly all actives have AC50 up to about 37 µM;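 note: cells exposed to compound for 48 hours before readout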); conditions: CellTiter-Glo ATP luminescence
# [3] = viability loss in pontine glioma line – cell-based, JHH-DIPG-1, MIPE4.0, CellTiter-Glo, qHTS, dose response (AID 1347062; cut-off not given, nearly all actives have AC50 up to about 27 µM;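 for AC50: cells exposed to compound for two days before readout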); conditions: JHH-DIPG-1 viability, CellTiter-Glo ATP luminescence
# [4] = viability loss in pontine glioma line – cell-based, SU-DIPG-XXV, MIPE5.0, CellTiter-Glo, qHTS, dose response (AID 1347065); conditions: CellTiter-Glo ATP luminescence;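 note: cells exposed to compound for 48 hours before ATP readout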
# [5] = growth inhibition of DIPG cells – cell-based, MIPE4.0 library, CellTiter-Glo luminescence, qHTS (AID 1347066; cut-off not given, nearly all actives have AC50 up to about 30 µM;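 note: cells exposed to compound for 48 hours before readout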); conditions: SU-DIPG-VI viability, CellTiter-Glo ATP luminescence
# [6] = JHH-DIPG-1 glioma cell viability, MIPE5.0 library, CellTiter-Glo luminescence, qHTS (AID 1347067); conditions: JHH-DIPG-1 glioma viability, CellTiter-Glo ATP luminescence;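 note: cells exposed to compound for 48 hours before readout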
# [7] = viability loss with induced miR-34 in A549 – imaging, A549 dox-inducible miR-34, nuclei and caspase counts, primary screen (AID 1347080;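 active = compounds whose cell count with miR-34 switched on is under 0.7 times the count with it off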); conditions: A549 miR-34 inducible, Hoechst nuclei count, 48 h
# [8] = MELAS cybrid and Rieske KO viability enhancers – cell-based, MELAS cybrids, Rieske KO mouse fibroblasts, CellTiter-Glo, primary screen (AID 1508586;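 active = mean z-score across replicates of 1.96 or higher in either the MELAS or the Rieske mutant cell line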;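 note: z relative to plate mean and SD of compound and empty wells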); conditions: low glucose
# [9] = viability loss in pontine glioma line – cell-based, SU-DIPG-IV, MIPE4.0, CellTiter-Glo, qHTS, dose response (AID 1347063; cut-off not given, nearly all actives have AC50 up to about 30 µM;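 note: compound exposure lasted 48 hours before the viability readout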); conditions: CellTiter-Glo ATP luminescence
# [10] = viability loss in pontine glioma line – cell-based, SU-DIPG-XIII, MIPE5.0, CellTiter-Glo, qHTS, dose response (AID 1347064; cut-off not given, nearly all actives have AC50 up to about 23 µM;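 for AC50: cells exposed to compound for 48 hours before the viability read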); conditions: CellTiter-Glo ATP luminescence
# [11] = growth inhibition of DIPG cells – cell-based, MIPE5.0 library, qHTS (AID 1347068; cut-off not given, nearly all actives have IC50 up to about 30 µM;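 for IC50: cells exposed to compound for 48 hours before viability readout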); conditions: SU-DIPG-XXV viability
# [12] = compounds altering HSF1 focus formation in cells – imaging, Selleck Cancer Library (AID 1347162; in the data active = plate-normalised HSF1 focus index below about 0.46); conditions: human cells, HSF1 nuclear foci imaging, at 10 µM; SSMD: measured here: HSF1 foci SSMD mean; cell count: measured here: cell number; plate-normalised HSF1 focus index: stronger effect = lower value
# [13] = drug combination growth inhibition, ovarian cancer – cell-based, oncology-focused library, rucaparib conditional, profiling panel (AID 1508598;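 active = normalized viability below 100% at a tested concentration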); conditions: patient-derived ovarian cancer cells, CellTiter-Glo viability, 144 h, stronger effect = lower value
# [14] = stronger effect = lower value, cell number ratio, induced over uninduced
# [15] = measured here: relative caspase fold change +Dox/-Dox
# [16] = measured here: total cells with miR-34 induction, stronger effect = lower value
# [17] = measured here: total cells without miR-34 induction
# [18] = MELAS cybrid survival, CellTiter-Glo 48 h, stronger effect = higher value
# [19] = Rieske KO mouse fibroblast survival, CellTiter-Glo 72 h
smiles,measurement,setting,value
Cn1cnc2c(F)c(Nc3ccc(Br)cc3F)c(C(=O)NOCCO)cc21,AC50,[1],3.72 µM (active)
same,AC50,[2],4.18 µM (active)
same,AC50,[3],6.62 µM (active)
same,AC50,[4],5.25 µM (active)
same,outcome,[5],inactive
same,AC50,[6],0.833 µM (active)
same,fold change,[7]; [14],0.958 (inactive)
same,fold change,[7]; [15],0.664
same,cell count,[7]; [16],4350
same,cell count,[7]; [17],4540
same,z-score,[8]; [18],0.0149 (inactive)
same,z-score,[8]; [19],-0.207
C=C1CCC2[C@](C)(CO)C(O)CC[C@]2(C)C1C/C=C1/C(=O)OCC1O (stereo not given in full),AC50,[1],16.6 µM (active)
same,outcome,[2],inactive
same,outcome,[9],inactive
same,AC50,[10],16.6 µM (active)
same,AC50,[4],13.2 µM (active)
same,outcome,[5],inactive
same,AC50,[6],13.2 µM (active)
CNC(=O)c1c(F)cccc1Nc1nc(Nc2cc3c(cc2OC)CCN3C(=O)CN(C)C)nc2[nH]ccc12,AC50,[1],5.25 µM (active)
same,AC50,[2],0.235 µM (active)
same,AC50,[9],2.64 µM (active)
same,AC50,[10],0.934 µM (active)
same,AC50,[4],0.661 µM (active)
same,AC50,[5],0.0833 µM (active)
same,AC50,[6],3.32 µM (active)
same,IC50,[11],14.8 µM (active)
same,fold change,[7]; [14],0.926 (inactive)
same,fold change,[7]; [15],0.874
same,cell count,[7]; [16],5320
same,cell count,[7]; [17],5750
same,z-score,[8]; [18],-0.536 (inactive)
same,z-score,[8]; [19],-0.594
CC1(C)S[C@H]2[C@H](NC(=O)[C@@H](N)c3ccc(O)cc3)C(=O)N2[C@H]1C(=O)O,outcome,[1],inactive
same,AC50,[2],23.5 µM (active)
same,AC50,[3],1.32 µM (active)
same,outcome,[4],inactive
same,outcome,[5],inactive
same,outcome,[6],inactive
same,outcome,[11],inactive
Cc1nc(NC(=O)N2CCC[C@H]2C(N)=O)sc1-c1ccnc(C(C)(C)C(F)(F)F)c1,AC50,[1],5.9 µM (active)
same,AC50,[2],1.87 µM (active)
same,AC50,[9],1.05 µM (active)
same,AC50,[10],4.68 µM (active)
same,AC50,[4],3.32 µM (active)
same,AC50,[5],1.66 µM (active)
COc1cccc(OC)c1-c1cc(C(=O)NC2(C(=O)O)C3CC4CC(C3)CC2C4)nn1-c1ccnc2cc(Cl)ccc12 (stereo not given),AC50,[1],14.8 µM (active)
same,outcome,[2],inactive
same,outcome,[3],inactive
same,AC50,[4],18.6 µM (active)
same,outcome,[5],inactive
same,outcome,[11],inactive
Cc1ccc(S(=O)(=O)Nc2cc(Cl)ccc2C(=O)Nc2nc(-c3ccccc3)cs2)cc1,AC50,[1],7.42 µM (active)
same,AC50,[2],10.5 µM (active)
same,AC50,[9],16.6 µM (active)
same,AC50,[4],8.33 µM (active)
same,AC50,[5],5.26 µM (active)
same,AC50,[6],1.05 µM (active)
CC1(C)CCC(CN2CCN(c3ccc(C(=O)NS(=O)(=O)c4ccc(NCC5CCOCC5)c([N+](=O)[O-])c4)c(Oc4cnc5[nH]ccc5c4)c3)CC2)=C(c2ccc(Cl)cc2)C1,AC50,[1],18.6 µM (active)
same,outcome,[2],inactive
same,AC50,[9],10.5 µM (active)
same,AC50,[4],0.417 µM (active)
same,AC50,[5],7.43 µM (active)
same,AC50,[6],13.2 µM (active)
same,outcome,[11],inactive
same,fold change,[7]; [14],1.1 (inactive)
same,fold change,[7]; [15],0.349
same,cell count,[7]; [16],5370
same,cell count,[7]; [17],4860
same,z-score,[8]; [18],-0.355 (inactive)
same,z-score,[8]; [19],0.0474
Cc1cn(-c2cc(NC(=O)c3ccc(C)c(Nc4nccc(-c5cccnc5)n4)c3)cc(C(F)(F)F)c2)cn1,AC50,[1],10.5 µM (active)
same,outcome,[2],inactive
same,AC50,[9],8.33 µM (active)
same,AC50,[4],10.5 µM (active)
same,AC50,[6],11.8 µM (active)
same,fold change,[7]; [14],0.874 (inactive)
same,fold change,[7]; [15],0.941
same,cell count,[7]; [16],1260
same,cell count,[7]; [17],1440
same,SSMD,[12],0.723
same,cell count,[12],7680
same,plate-normalised HSF1 focus index,[12],1.05 (inactive)
same,z-score,[8]; [18],3.41 (active)
same,z-score,[8]; [19],-0.657
same,viability,"[13]; at 0.000305 µM, OCI-C5x cells, with rucaparib 10 µM, 100% = cells with rucaparib alone",106% (inactive)
same,viability,"[13]; at 0.000305 µM, OCI-C5x cells, without rucaparib",116% (inactive)
same,viability,"[13]; at 0.000305 µM, OCI-P5x cells, with rucaparib 20 µM, 100% = cells with rucaparib alone",103% (inactive)
same,viability,"[13]; at 0.000305 µM, OCI-P5x cells, without rucaparib",105% (inactive)
same,viability,"[13]; at 0.00122 µM, OCI-C5x cells, with rucaparib 10 µM, 100% = cells with rucaparib alone",108% (inactive)
same,viability,"[13]; at 0.00122 µM, OCI-C5x cells, without rucaparib",117% (inactive)
same,viability,"[13]; at 0.00122 µM, OCI-P5x cells, with rucaparib 20 µM, 100% = cells with rucaparib alone",100% (inactive)
same,viability,"[13]; at 0.00122 µM, OCI-P5x cells, without rucaparib",101% (inactive)
same,viability,"[13]; at 0.00488 µM, OCI-C5x cells, with rucaparib 10 µM, 100% = cells with rucaparib alone",109% (inactive)
same,viability,"[13]; at 0.00488 µM, OCI-C5x cells, without rucaparib",116% (inactive)
same,viability,"[13]; at 0.00488 µM, OCI-P5x cells, with rucaparib 20 µM, 100% = cells with rucaparib alone",103% (inactive)
same,viability,"[13]; at 0.00488 µM, OCI-P5x cells, without rucaparib",98.8% (active)
same,viability,"[13]; at 0.0195 µM, OCI-C5x cells, with rucaparib 10 µM, 100% = cells with rucaparib alone",105% (inactive)
same,viability,"[13]; at 0.0195 µM, OCI-C5x cells, without rucaparib",127% (inactive)
same,viability,"[13]; at 0.0195 µM, OCI-P5x cells, with rucaparib 20 µM, 100% = cells with rucaparib alone",102% (inactive)
same,viability,"[13]; at 0.0195 µM, OCI-P5x cells, without rucaparib",91.4% (active)
same,viability,"[13]; at 0.0781 µM, OCI-C5x cells, with rucaparib 10 µM, 100% = cells with rucaparib alone",117% (inactive)
same,viability,"[13]; at 0.0781 µM, OCI-C5x cells, without rucaparib",116% (inactive)
same,viability,"[13]; at 0.0781 µM, OCI-P5x cells, with rucaparib 20 µM, 100% = cells with rucaparib alone",98.7% (active)
same,viability,"[13]; at 0.0781 µM, OCI-P5x cells, without rucaparib",104% (inactive)
same,viability,"[13]; at 0.313 µM, OCI-C5x cells, with rucaparib 10 µM, 100% = cells with rucaparib alone",107% (inactive)
same,viability,"[13]; at 0.313 µM, OCI-C5x cells, without rucaparib",118% (inactive)
same,viability,"[13]; at 0.313 µM, OCI-P5x cells, with rucaparib 20 µM, 100% = cells with rucaparib alone",116% (inactive)
same,viability,"[13]; at 0.313 µM, OCI-P5x cells, without rucaparib",103% (inactive)
same,viability,"[13]; at 1.25 µM, OCI-C5x cells, with rucaparib 10 µM, 100% = cells with rucaparib alone",127% (inactive)
same,viability,"[13]; at 1.25 µM, OCI-C5x cells, without rucaparib",117% (inactive)
same,viability,"[13]; at 1.25 µM, OCI-P5x cells, with rucaparib 20 µM, 100% = cells with rucaparib alone",97.7% (active)
same,viability,"[13]; at 1.25 µM, OCI-P5x cells, without rucaparib",91.7% (active)
same,viability,"[13]; at 5 µM, OCI-C5x cells, with rucaparib 10 µM, 100% = cells with rucaparib alone",139% (inactive)
same,viability,"[13]; at 5 µM, OCI-C5x cells, without rucaparib",116% (inactive)
same,viability,"[13]; at 5 µM, OCI-P5x cells, with rucaparib 20 µM, 100% = cells with rucaparib alone",68% (active)
same,viability,"[13]; at 5 µM, OCI-P5x cells, without rucaparib",30.3% (active)
O=C(O)Cn1nnc(-c2cc(N3CCC(Oc4cc(F)ccc4Br)CC3)no2)n1,outcome,[1],inactive
same,outcome,[2],inactive
same,outcome,[9],inactive
same,outcome,[10],inactive
same,outcome,[5],inactive
same,outcome,[6],inactive
same,outcome,[11],inactive
same,fold change,[7]; [14],0.885 (inactive)
same,fold change,[7]; [15],0.826
same,cell count,[7]; [16],6300
same,cell count,[7]; [17],7120
same,z-score,[8]; [18],-0.382 (inactive)
same,z-score,[8]; [19],0.855
Cn1c(Nc2ccc(C(F)(F)F)cc2)nc2cc(Oc3ccnc(-c4ncc(C(F)(F)F)[nH]4)c3)ccc21,AC50,[1],5.25 µM (active)
same,AC50,[2],16.6 µM (active)
same,AC50,[9],0.132 µM (active)
same,AC50,[4],0.372 µM (active)
same,AC50,[5],3.32 µM (active)
same,AC50,[6],2.63 µM (active)
same,fold change,[7]; [14],0.96 (inactive)
same,fold change,[7]; [15],0.95
same,cell count,[7]; [16],2230
same,cell count,[7]; [17],2330
same,z-score,[8]; [18],0.723 (inactive)
same,z-score,[8]; [19],0.357
Cc1nc(C(=O)NCC(=O)O)c(O)c2ccc(Oc3ccccc3)cc12,outcome,[1],inactive
same,outcome,[2],inactive
same,outcome,[10],inactive
same,outcome,[4],inactive
same,outcome,[5],inactive
same,outcome,[6],inactive
same,outcome,[11],inactive
same,fold change,[7]; [14],0.947 (inactive)
same,fold change,[7]; [15],0.804
same,cell count,[7]; [16],6810
same,cell count,[7]; [17],7190
same,z-score,[8]; [18],-0.0779 (inactive)
same,z-score,[8]; [19],0.278
